Several values for one entry are separate records, joined by “and”; a condition that tells them apart may be missing. Equal entries are not always repeated. Records with an inconclusive call do not appear. Entries that show only a call come without a potency. The source holds several records for some structures; these can differ, active in one and inactive in another. Activity calls are given as the source filed them. Calls come from the whole dose curve; as a rule, active = well fitted curve in the direction sought with a large enough effect in the repeat runs; inconclusive = weak or mixed curves; inactive = no such curve, though single readings can be large; an effect the other way counts as inactive or inconclusive.
Note: nearly all actives have a fitted effect of over 50% in size.
Potency is the fitted concentration of half-maximal effect.

Sequence of Cytochrome P450 1A2 (Homo sapiens) (P05177 whole entry, looked up): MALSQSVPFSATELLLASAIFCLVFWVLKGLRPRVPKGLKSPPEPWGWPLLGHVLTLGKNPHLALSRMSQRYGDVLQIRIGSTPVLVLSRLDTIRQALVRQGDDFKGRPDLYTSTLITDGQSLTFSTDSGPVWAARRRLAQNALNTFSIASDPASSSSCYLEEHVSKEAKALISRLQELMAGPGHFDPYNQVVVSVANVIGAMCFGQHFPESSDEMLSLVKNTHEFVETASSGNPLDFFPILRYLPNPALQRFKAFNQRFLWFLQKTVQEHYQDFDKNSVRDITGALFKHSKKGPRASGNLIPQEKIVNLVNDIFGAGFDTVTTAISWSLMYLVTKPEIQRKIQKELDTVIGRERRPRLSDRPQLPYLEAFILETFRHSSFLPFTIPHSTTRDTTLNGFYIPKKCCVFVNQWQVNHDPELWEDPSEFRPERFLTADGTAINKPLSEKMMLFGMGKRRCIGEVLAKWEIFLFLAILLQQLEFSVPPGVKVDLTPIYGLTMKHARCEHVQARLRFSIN
Sequence of Cytochrome P450 3A4 (Homo sapiens) (P08684 whole entry, looked up): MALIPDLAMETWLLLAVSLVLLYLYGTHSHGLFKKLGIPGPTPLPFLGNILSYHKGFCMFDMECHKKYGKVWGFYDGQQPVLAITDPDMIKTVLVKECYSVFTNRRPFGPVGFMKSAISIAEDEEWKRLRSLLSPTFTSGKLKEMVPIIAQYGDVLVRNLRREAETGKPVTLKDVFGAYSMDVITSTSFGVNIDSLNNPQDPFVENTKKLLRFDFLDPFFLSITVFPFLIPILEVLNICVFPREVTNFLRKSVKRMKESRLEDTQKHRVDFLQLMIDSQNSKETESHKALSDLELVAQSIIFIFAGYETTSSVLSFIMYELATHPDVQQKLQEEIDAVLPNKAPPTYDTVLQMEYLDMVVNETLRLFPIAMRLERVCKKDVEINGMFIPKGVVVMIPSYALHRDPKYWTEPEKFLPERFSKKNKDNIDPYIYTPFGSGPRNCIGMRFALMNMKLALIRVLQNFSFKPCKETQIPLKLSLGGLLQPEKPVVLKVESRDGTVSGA

The target in the first assay is Cytochrome P450 1A2 (Homo sapiens) (UniProt P05177). Put plainly: Cytochrome P450 Family 1 Subfamily A Member 2 (CYP1A2) small molecule antagonists: luciferase reporter qHTS assay (AID 1671199). The conditions noted are these: P450-Glo CYP1A2 enzyme, luciferin luminescence, 1 h; series mostly up to 115 µM. The gist of the method:
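Read-out is luminescence from luciferin detection reagent (20 min) proportional to CYP1A2 activity; compounds in DMSO preincubated 10 min with enzyme and proluciferin substrate, then NADPH regeneration solution, 1 h, room temperature.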
(A reporter such as luciferase makes a cellular process visible.)
In the case of `COc1cc(O)c(C(=O)c2ccccc2)cc1S(=O)(=O)O`, the Potency result was “inactive”.
The same measure, in the same setting: the entry for `Oc1cccc(O)c1` is “inactive”; for `c1ccc2[nH]c(-c3cscn3)nc2c1` it is 5.06 µM (active) and 2.83 µM (active) and 2.45 µM (active); for `CC(O)COc1ccccc1` (stereo unspecified) it is “inactive”.
Still for that read-out and setting: the entry for `CN/C(=C\[N+](=O)[O-])NCCSCc1ccc(CN(C)C)o1` is “inactive and 24.5 µM (active)”; for `COCCOCCOC` it is “inactive”.
The same measure, in the same setting: the figure for `NCCNc1cccc2ccccc12` is 632 nM (active) and 778 nM (active) and 723 nM (active); for `Cc1c(N(C)C)c(=O)n(-c2ccccc2)n1C` it is 25.6 µM (active).
For `C1CNCCN1`, the Potency is 41.1 µM (active) and inactive.
On the same count and under the same terms, the entry for `Cc1cnc(NC(=O)C2=C(O)c3ccccc3S(=O)(=O)N2C)s1` is “inactive”; for `CCCCOC(=O)CCCCCCCCC(=O)OCCCC` it is “inactive”.
Same read-out and setting: the entry for `NC(=O)OCC(COC(N)=O)c1ccccc1` is “inactive”; for `CC(=O)c1ccc(S(=O)(=O)NC(=O)NC2CCCCC2)cc1` it is “inactive”.
On the same count and under the same terms, next, `Cc1cccc(Nc2cc(Cl)nc(SCC(=O)O)n2)c1C`: “inactive”; `COC(=O)c1ccc(O)cc1`: 32 µM (active) and 35.6 µM (active) and 27.5 µM (active); `CCN1CCCC1=O`: “inactive”.
With `O=C1OC(c2ccc(O)cc2)(c2ccc(O)cc2)c2ccccc21`, the Potency is 56 µM (active) and inactive.
The same measure, in the same setting: next, `N[C@@H](Cc1c[nH]c2ccc(O)cc12)C(=O)O`: 30.8 µM (active) and 30.9 µM (active); `O=c1c(-c2ccc(O)cc2)coc2cc(O)cc(O)c12`: 19.7 µM (active) and 39.9 µM (active).
The same measure, in the same setting: next, `CC(C)CC(C)CC(O)CC(C)C` (stereo unspecified): “inactive”.
Take `COC1=CC(=O)C[C@@H](C)[C@]12Oc1c(Cl)c(OC)cc(OC)c1C2=O`: the Potency result is “inactive”.
The same measure, in the same setting: the entry for `CCCCCCCC(=O)OCC(O)CO` (stereo unspecified) is “inactive”; for `C/C=C/c1ccc(O)c(OC)c1` it is 20 µM (active) and 22.4 µM (active) and 11.5 µM (active); for `CC(=O)OC/C=C(C)/C=C/C=C(C)/C=C/C1=C(C)CCCC1(C)C` it is “inactive”.
Same read-out and setting: next, `C[C@]12CC[C@@H]3c4ccc(O)cc4C[C@@H](CCCCCCCCCS(=O)CCCC(F)(F)C(F)(F)F)[C@H]3[C@@H]1CC[C@@H]2O` (stereo partly specified): “inactive”; `Nc1cccc(N)c1`: 63.2 µM (active) and 39.4 µM (active) and 31.7 µM (active); `CCCCCCCCCCCCCC(=O)OC(C)C`: “inactive”.

The target of another assay is Voltage-gated inwardly rectifying potassium channel KCNH2 (Homo sapiens) (UniProt Q12809). Put plainly: Human Ether-a-go-go-Related Gene (hERG) channel small molecule antagonists: fluorescence cell-based qHTS assay (AID 1671200). The conditions noted are these: hERG-U2OS cells, FluxOR thallium flux fluorescence; series mostly up to 76.8 µM. The gist of the method: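 Read-out: thallium influx as a surrogate for potassium, tracked as fluorescence (480 nm ex/540 nm em) every second for 2 min after Stimulus Buffer addition in dye-loaded hERG-U2OS cells.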
Sequence of Voltage-gated inwardly rectifying potassium channel KCNH2 (Homo sapiens) (Q12809 whole entry, looked up): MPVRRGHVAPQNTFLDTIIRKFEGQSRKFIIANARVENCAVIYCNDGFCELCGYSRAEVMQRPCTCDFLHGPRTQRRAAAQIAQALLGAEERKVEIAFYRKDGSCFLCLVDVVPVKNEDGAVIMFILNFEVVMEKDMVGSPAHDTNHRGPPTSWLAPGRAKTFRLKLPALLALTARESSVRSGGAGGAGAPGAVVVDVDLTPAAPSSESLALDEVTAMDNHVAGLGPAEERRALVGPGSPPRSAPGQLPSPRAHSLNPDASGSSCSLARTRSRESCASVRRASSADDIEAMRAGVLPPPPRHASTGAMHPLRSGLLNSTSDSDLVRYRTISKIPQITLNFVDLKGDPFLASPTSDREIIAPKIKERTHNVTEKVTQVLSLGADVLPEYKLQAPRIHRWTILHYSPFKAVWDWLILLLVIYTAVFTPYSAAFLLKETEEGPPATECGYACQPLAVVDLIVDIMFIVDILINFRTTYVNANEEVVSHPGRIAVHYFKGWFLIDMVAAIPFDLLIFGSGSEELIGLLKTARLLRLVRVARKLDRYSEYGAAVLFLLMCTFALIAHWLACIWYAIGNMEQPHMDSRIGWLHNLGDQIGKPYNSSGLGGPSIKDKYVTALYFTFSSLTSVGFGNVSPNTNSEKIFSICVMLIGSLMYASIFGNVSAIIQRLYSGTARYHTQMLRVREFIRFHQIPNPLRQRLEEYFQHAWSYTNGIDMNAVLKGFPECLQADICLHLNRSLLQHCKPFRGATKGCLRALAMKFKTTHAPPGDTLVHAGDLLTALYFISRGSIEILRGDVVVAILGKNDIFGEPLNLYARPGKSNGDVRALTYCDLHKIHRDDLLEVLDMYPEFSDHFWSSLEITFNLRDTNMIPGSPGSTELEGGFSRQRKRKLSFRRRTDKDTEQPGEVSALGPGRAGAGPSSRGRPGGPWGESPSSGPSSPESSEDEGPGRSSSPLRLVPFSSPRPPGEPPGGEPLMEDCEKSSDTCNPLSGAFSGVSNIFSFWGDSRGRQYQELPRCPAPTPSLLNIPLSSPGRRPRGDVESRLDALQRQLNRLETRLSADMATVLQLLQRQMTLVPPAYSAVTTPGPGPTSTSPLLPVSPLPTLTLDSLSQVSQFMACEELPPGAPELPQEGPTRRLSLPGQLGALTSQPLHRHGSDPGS
With `COc1cc(O)c(C(=O)c2ccccc2)cc1S(=O)(=O)O`, the Potency entry is “inactive”.
On the same count and under the same terms, the entry for `Oc1cccc(O)c1` is “inactive”.
Take `CC(O)COc1ccccc1` (stereo unspecified): the Potency entry is “inactive”.
For `CN/C(=C\[N+](=O)[O-])NCCSCc1ccc(CN(C)C)o1`, the Potency result was “inactive”.
The same measure, in the same setting: the entry for `COCCOCCOC` is “inactive”; for `NCCNc1cccc2ccccc12` it is “inactive”.
On the same count and under the same terms, the entry for `Cc1c(N(C)C)c(=O)n(-c2ccccc2)n1C` is “inactive”.
As for `C1CNCCN1`, the Potency entry was “inactive”.
The same measure, in the same setting: the entry for `CCCCOC(=O)CCCCCCCCC(=O)OCCCC` is “inactive”; for `NC(=O)OCC(COC(N)=O)c1ccccc1` it is “inactive”.
Take `CC(=O)c1ccc(S(=O)(=O)NC(=O)NC2CCCCC2)cc1`: the Potency entry is “inactive”.
Still for that read-out and setting: the entry for `Cc1cccc(Nc2cc(Cl)nc(SCC(=O)O)n2)c1C` is “inactive”; for `COC(=O)c1ccc(O)cc1` it is “inactive”; for `CCN1CCCC1=O` it is “inactive”.
Same read-out and setting: next, `O=C1OC(c2ccc(O)cc2)(c2ccc(O)cc2)c2ccccc21`: “inactive and 38.9 µM (active)”; `O=c1c(-c2ccc(O)cc2)coc2cc(O)cc(O)c12`: “inactive”; `CC(C)CC(C)CC(O)CC(C)C` (stereo unspecified): “inactive”.
On the same count and under the same terms, the entry for `CCCCCCCC(=O)OCC(O)CO` (stereo unspecified) is “inactive”; for `C/C=C/c1ccc(O)c(OC)c1` it is “inactive”.
Take `CC(=O)OC/C=C(C)/C=C/C=C(C)/C=C/C1=C(C)CCCC1(C)C`: the Potency entry was “inactive”.
As for `C[C@]12CC[C@@H]3c4ccc(O)cc4C[C@@H](CCCCCCCCCS(=O)CCCC(F)(F)C(F)(F)F)[C@H]3[C@@H]1CC[C@@H]2O` (stereo partly specified), the Potency result is “inactive”.
Turning to `CCCCCCCCCCCCCC(=O)OC(C)C`, the Potency entry is “inactive”.

Another assay addresses Cytochrome P450 3A4 (Homo sapiens) (UniProt P08684). Kind of assay: Cytochrome P450 Family 3 Subfamily A Member 4 (CYP3A4) small molecule antagonists: luciferase reporter qHTS assay (AID 1671201). The conditions noted are these: P450-Glo CYP3A4 enzyme, luciferin luminescence, 1 h; series mostly up to 115 µM. The essentials:
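Luminescent readout (RLU) proportional to CYP3A4 activity, from luciferin generated off a proluciferin substrate. Enzyme–substrate mix plus compound 10 min at room temp, NADPH regeneration 1 h, detection reagent 20 min.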
Turning to `COc1cc(O)c(C(=O)c2ccccc2)cc1S(=O)(=O)O`, the Potency result is “inactive”.
As to `CC(O)COc1ccccc1` (stereo unspecified), the Potency result is “inactive”.
`CN/C(=C\[N+](=O)[O-])NCCSCc1ccc(CN(C)C)o1`: the Potency result is “inactive”.
Regarding `COCCOCCOC`, the Potency result was “inactive”.
Same read-out and setting: the figure for `NCCNc1cccc2ccccc12` is 31.7 µM (active) and inactive; for `Cc1c(N(C)C)c(=O)n(-c2ccccc2)n1C` it is “inactive”.
For `C1CNCCN1`, the Potency result was “inactive”.
Still for that read-out and setting: the entry for `CCCCOC(=O)CCCCCCCCC(=O)OCCCC` is “inactive”; for `NC(=O)OCC(COC(N)=O)c1ccccc1` it is “inactive”; for `CC(=O)c1ccc(S(=O)(=O)NC(=O)NC2CCCCC2)cc1` it is “inactive”.
On the same count and under the same terms, next, `Cc1cccc(Nc2cc(Cl)nc(SCC(=O)O)n2)c1C`: “inactive”.
The same measure, in the same setting: the entry for `COC(=O)c1ccc(O)cc1` is “inactive”; for `CCN1CCCC1=O` it is “inactive”; for `CC(C)CC(C)CC(O)CC(C)C` (stereo unspecified) it is “inactive”.
Turning to `CCCCCCCC(=O)OCC(O)CO` (stereo unspecified), the Potency result was “inactive”.
The same measure, in the same setting: next, `C[C@]12CC[C@@H]3c4ccc(O)cc4C[C@@H](CCCCCCCCCS(=O)CCCC(F)(F)C(F)(F)F)[C@H]3[C@@H]1CC[C@@H]2O` (stereo partly specified): 2 µM (active) and 1.86 µM (active) and 1.55 µM (active).
On to `CCCCCCCCCCCCCC(=O)OC(C)C`, for which the Potency entry was “inactive”.

Values taken from PubChem BioAssay (Tox21).
